# Source: publication PMC7862700, “An all-to-all approach to the identification of sequence-specific readers for epigenetic DNA modifications on cytosine”
# Columns and labels:
# Test in all cases: DAPPL (digital affinity profiling via proximity ligation, sequencing); 10 mM Tris-HCl pH 7.5, 50 mM NaCl, 1 mM DTT, 4% glycerol, room temperature, 30 min; GST-TFs on glutathione beads, 16-mer random dsDNA library, 0.1% formaldehyde crosslink after washing; high values mean tight binding
# FLI1 = target: T1, FLI1 (Homo sapiens, UniProt Q01543 1-452); conditions: protein: recombinant; tags: N-terminal GST; dsDNA, one strand shown
# T1 sequence: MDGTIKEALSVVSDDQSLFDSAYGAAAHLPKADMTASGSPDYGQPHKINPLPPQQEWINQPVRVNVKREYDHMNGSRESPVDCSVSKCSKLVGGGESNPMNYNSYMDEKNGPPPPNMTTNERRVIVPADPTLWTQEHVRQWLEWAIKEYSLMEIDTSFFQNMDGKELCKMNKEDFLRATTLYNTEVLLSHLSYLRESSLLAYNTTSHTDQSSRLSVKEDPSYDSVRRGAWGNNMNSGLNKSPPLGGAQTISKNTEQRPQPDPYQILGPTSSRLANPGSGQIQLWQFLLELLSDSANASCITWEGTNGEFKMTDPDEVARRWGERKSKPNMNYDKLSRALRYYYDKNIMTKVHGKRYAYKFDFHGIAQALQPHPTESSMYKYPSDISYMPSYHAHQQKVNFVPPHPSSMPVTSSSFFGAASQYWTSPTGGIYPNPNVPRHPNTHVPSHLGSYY
# Outline: (§1)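 A tag-only sample was pooled with DNA-barcoded human transcription factors that had been expressed in yeast as GST fusions and captured on glutathione beads. The pools were incubated for 30 min at room temperature with 200 nmole of a random double-stranded 16-mer DNA library in Tris/NaCl/DTT/glycerol buffer, then washed, crosslinked with 0.1% formaldehyde, proximity-ligated (BsaI/T4 ligase, 1 h, 37 °C), PCR-amplified and sequenced on an Illumina NextSeq500. Binding signal is each hexamer's read frequency for a factor divided by its frequency for the tag-only sample.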
# ELK1 = target: T2, ELK1 (Homo sapiens, UniProt P19419 1-428); conditions: protein: recombinant; tags: N-terminal GST; dsDNA, one strand shown
# T2 sequence: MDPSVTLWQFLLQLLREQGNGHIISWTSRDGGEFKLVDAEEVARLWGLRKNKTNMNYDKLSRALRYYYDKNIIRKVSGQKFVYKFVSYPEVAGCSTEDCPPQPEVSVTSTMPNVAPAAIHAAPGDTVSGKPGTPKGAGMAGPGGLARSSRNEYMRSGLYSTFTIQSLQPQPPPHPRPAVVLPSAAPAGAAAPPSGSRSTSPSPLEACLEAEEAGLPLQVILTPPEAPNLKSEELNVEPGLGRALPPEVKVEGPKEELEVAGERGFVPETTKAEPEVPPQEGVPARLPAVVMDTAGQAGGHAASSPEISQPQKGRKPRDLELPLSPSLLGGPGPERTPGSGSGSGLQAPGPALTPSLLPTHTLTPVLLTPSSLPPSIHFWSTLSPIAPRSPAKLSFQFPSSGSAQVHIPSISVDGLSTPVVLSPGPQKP
# Outline: as §1
# GABPA = target: T3, GABPA (Homo sapiens, UniProt Q06546 1-454); conditions: protein: recombinant; tags: N-terminal GST; dsDNA, one strand shown
# T3 sequence: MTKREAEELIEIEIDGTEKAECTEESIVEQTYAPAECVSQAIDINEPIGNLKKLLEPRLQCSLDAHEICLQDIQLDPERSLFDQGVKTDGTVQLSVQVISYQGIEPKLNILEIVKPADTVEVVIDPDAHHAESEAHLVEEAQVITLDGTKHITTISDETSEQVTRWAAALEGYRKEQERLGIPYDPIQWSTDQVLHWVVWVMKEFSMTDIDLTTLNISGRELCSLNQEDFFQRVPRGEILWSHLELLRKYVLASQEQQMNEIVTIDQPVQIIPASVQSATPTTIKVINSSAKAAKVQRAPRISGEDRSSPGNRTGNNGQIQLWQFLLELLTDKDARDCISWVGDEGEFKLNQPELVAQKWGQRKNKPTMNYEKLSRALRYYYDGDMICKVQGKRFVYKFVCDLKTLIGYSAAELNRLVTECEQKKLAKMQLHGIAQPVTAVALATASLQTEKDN
# Outline: as §1
# ERG = target: T4, ERG (Homo sapiens, UniProt P11308 1-479); conditions: protein: recombinant; tags: N-terminal GST; dsDNA, one strand shown
# T4 sequence: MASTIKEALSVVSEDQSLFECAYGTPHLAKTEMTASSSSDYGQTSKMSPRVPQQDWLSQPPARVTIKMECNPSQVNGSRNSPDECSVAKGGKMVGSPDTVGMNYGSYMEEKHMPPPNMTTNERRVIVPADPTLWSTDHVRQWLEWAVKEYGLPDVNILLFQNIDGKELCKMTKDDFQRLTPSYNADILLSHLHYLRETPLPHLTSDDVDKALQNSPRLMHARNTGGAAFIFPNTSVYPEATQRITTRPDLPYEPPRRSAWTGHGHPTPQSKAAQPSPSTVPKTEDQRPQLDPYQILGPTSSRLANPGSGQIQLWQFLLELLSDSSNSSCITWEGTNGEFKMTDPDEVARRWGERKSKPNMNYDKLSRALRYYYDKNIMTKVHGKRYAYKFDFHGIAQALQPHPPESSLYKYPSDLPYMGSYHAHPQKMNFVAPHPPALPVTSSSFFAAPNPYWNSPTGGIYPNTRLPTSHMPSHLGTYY
# Outline: as §1
# ELF1 = ELF1 (Homo sapiens, UniProt P32519 1-619); conditions: protein: recombinant; tags: N-terminal GST; dsDNA, one strand shown
# Sequence of ELF1 (P32519 whole entry): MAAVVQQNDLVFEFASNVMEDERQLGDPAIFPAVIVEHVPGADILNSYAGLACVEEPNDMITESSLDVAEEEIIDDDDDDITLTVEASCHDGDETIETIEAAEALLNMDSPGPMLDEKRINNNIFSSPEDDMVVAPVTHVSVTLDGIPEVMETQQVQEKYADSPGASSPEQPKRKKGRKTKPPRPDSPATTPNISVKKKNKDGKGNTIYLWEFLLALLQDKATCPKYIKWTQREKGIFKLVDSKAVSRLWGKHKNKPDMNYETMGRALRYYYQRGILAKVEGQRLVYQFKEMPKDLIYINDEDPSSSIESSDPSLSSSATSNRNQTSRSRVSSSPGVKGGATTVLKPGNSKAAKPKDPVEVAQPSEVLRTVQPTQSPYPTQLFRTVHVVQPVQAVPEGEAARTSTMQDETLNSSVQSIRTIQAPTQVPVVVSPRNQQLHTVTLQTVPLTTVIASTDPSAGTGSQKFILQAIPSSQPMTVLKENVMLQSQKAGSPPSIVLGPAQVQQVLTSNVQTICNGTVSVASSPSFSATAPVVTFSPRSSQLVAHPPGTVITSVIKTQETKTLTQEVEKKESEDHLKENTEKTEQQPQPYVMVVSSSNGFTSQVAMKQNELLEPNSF
# Outline: as §1
# EHF = target: T5, EHF (Homo sapiens, UniProt Q9NZC4 1-300); conditions: protein: recombinant; tags: N-terminal GST; dsDNA, one strand shown
# T5 sequence: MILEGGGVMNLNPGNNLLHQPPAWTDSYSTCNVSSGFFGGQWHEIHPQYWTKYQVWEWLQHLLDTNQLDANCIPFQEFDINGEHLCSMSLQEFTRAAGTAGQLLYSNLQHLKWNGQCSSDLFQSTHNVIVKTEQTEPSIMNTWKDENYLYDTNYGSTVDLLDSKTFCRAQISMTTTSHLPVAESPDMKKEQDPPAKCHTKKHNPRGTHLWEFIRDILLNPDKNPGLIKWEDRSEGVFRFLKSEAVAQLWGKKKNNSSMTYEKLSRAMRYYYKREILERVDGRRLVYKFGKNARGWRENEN
# Outline: as §1
# SPI1 = SPI1 (Homo sapiens, UniProt P17947 1-270); conditions: protein: recombinant; tags: N-terminal GST; dsDNA, one strand shown
# Outline: as §1
# SPIB = SPIB (Homo sapiens, UniProt Q01892 1-262); conditions: protein: recombinant; tags: N-terminal GST; dsDNA, one strand shown
# Sequence of SPIB (Q01892 whole entry): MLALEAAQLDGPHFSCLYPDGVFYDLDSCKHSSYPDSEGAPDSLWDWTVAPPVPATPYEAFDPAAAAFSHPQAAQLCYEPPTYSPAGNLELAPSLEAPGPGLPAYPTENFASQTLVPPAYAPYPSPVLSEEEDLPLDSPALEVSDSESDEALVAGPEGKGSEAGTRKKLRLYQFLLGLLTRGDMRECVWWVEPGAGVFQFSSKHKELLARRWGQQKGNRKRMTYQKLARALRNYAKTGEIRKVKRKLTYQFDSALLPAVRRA
# Outline: as §1
# ELK3 = target: T6, ELK3 (Homo sapiens, UniProt P41970 1-407); conditions: protein: recombinant; tags: N-terminal GST; dsDNA, one strand shown
# T6 sequence: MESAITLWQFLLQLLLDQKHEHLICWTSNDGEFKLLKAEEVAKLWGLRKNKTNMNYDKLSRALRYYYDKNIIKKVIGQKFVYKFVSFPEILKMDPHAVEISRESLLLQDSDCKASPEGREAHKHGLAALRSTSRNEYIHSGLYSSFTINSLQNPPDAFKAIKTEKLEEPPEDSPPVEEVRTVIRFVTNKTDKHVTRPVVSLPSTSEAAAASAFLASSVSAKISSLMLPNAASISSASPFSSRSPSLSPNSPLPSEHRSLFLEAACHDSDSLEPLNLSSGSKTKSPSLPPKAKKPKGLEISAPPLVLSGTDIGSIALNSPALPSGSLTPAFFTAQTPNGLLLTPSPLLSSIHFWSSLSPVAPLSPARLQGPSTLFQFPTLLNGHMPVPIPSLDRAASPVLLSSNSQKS
# Outline: as §1
# FEV = target: T7, FEV (Homo sapiens, UniProt Q99581 1-238); conditions: protein: recombinant; tags: N-terminal GST; dsDNA, one strand shown
# T7 sequence: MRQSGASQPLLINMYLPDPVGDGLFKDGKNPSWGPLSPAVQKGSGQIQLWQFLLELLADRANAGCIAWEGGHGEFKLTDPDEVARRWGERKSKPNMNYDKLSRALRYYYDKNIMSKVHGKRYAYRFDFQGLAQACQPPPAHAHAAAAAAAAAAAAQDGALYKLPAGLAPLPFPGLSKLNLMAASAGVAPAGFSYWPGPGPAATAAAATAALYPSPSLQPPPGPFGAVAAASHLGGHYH
# Outline: as §1
# ETV5 = ETV5 (Homo sapiens, UniProt P41161 1-510); conditions: protein: recombinant; tags: N-terminal GST; dsDNA, one strand shown
# Sequence of ETV5 (P41161 whole entry): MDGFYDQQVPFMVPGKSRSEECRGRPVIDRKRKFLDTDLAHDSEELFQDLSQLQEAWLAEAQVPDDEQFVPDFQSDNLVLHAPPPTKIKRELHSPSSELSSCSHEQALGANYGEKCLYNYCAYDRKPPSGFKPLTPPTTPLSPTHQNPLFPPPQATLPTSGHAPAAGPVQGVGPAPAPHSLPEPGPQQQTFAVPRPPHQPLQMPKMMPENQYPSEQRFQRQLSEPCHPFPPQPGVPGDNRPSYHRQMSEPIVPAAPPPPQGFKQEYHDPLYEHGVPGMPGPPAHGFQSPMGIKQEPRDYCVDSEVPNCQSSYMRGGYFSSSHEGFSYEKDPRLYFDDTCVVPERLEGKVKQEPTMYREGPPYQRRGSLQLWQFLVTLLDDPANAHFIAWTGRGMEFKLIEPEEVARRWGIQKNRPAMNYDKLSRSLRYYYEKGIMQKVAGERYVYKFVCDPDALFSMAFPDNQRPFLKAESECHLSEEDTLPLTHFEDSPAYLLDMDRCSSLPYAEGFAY
# Outline: as §1
# HSF1 = HSF1 (Homo sapiens, UniProt Q00613 1-529); conditions: protein: recombinant; tags: N-terminal GST; chain copies: 3; dsDNA, one strand shown
# Sequence of HSF1 (Q00613 whole entry): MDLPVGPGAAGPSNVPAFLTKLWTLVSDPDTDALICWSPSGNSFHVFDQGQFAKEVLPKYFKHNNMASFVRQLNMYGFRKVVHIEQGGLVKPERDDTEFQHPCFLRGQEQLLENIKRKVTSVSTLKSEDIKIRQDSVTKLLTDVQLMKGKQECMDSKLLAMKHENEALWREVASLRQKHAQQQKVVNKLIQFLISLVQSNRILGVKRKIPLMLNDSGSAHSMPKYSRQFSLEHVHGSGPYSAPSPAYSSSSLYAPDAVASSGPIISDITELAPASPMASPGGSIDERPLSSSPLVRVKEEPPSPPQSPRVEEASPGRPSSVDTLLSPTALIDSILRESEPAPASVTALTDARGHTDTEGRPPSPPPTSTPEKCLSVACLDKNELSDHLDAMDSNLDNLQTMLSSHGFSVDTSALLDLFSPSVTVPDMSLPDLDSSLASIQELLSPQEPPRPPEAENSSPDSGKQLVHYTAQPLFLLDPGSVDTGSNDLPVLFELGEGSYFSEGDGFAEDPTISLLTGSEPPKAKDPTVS
# Outline: as §1
# SPIC = target: T8, SPIC (Homo sapiens, UniProt Q8N5J4 1-248); conditions: protein: recombinant; tags: N-terminal GST; dsDNA, one strand shown
# T8 sequence: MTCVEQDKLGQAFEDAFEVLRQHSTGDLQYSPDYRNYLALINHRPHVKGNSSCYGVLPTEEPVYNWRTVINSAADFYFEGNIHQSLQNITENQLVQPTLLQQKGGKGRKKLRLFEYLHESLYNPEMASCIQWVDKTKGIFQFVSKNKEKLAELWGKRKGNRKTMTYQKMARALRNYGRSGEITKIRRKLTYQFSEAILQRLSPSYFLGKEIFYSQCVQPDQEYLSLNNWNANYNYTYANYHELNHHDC
# Outline: as §1
# ELF4 = ELF4 (Homo sapiens, UniProt Q99607 1-663); conditions: protein: recombinant; tags: N-terminal GST; dsDNA, one strand shown
# Sequence of ELF4 (Q99607 whole entry): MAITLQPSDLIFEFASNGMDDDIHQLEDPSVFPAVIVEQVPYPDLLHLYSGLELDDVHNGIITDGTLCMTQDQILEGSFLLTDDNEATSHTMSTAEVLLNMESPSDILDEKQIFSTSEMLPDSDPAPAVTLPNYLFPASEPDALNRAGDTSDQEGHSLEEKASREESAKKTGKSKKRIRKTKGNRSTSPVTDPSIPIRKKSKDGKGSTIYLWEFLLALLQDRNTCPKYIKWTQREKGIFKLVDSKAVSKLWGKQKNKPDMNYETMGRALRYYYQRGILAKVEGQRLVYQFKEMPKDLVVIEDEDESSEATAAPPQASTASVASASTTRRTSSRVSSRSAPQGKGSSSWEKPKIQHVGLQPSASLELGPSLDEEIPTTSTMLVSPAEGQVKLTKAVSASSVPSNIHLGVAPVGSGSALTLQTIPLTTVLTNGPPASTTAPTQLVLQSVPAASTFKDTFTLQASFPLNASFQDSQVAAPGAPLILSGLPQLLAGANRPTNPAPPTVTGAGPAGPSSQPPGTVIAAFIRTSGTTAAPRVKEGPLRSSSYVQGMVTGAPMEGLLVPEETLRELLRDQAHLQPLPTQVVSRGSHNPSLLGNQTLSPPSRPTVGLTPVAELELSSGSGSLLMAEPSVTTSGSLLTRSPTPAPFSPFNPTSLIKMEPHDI
# Outline: as §1
# ELK4 = target: T9, ELK4 (Homo sapiens, UniProt P28324-2 1-405); conditions: protein: recombinant; tags: N-terminal GST; dsDNA, one strand shown
# T9 sequence: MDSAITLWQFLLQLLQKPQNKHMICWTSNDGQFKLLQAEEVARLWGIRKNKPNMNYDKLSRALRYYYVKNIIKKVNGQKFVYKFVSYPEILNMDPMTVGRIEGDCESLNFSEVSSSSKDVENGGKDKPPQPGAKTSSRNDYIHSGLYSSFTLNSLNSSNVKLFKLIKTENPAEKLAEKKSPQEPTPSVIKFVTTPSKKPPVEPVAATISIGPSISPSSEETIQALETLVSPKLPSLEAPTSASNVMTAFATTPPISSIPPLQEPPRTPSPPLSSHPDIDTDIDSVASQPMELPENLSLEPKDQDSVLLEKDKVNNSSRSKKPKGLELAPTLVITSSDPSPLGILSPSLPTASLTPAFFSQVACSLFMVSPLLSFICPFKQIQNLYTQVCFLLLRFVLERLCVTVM
# Outline: as §1
# ETV2 = target: T10, ETV2 (Homo sapiens, UniProt O00321 1-342); conditions: protein: recombinant; tags: N-terminal GST; dsDNA, one strand shown
# T10 sequence: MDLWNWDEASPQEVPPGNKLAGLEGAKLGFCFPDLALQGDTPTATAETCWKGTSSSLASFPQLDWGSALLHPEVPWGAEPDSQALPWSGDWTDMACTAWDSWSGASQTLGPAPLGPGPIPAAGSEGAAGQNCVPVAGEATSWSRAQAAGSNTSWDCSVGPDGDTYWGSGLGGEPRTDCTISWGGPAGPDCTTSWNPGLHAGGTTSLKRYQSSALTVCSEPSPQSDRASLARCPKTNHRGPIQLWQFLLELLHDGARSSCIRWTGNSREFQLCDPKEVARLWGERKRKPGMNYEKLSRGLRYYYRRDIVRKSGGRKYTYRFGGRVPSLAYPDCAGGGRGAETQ
# Outline: as §1
# ELF3 = target: T11, ELF3 (Homo sapiens, UniProt P78545 1-371); conditions: protein: recombinant; tags: N-terminal GST; dsDNA, one strand shown
# T11 sequence: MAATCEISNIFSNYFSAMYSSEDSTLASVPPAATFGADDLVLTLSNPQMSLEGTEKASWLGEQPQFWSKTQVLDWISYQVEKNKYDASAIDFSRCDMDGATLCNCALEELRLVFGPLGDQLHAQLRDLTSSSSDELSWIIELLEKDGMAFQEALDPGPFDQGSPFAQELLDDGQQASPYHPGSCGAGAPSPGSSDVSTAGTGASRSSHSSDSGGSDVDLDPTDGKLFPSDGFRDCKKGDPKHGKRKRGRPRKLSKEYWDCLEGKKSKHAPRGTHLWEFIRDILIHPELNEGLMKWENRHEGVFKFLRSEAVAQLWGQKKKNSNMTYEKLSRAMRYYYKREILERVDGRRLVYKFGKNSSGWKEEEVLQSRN
# Outline: as §1
# CRX = CRX (Homo sapiens, UniProt O43186 1-299); conditions: protein: recombinant; tags: N-terminal GST; dsDNA, one strand shown
# Sequence of CRX (O43186 whole entry): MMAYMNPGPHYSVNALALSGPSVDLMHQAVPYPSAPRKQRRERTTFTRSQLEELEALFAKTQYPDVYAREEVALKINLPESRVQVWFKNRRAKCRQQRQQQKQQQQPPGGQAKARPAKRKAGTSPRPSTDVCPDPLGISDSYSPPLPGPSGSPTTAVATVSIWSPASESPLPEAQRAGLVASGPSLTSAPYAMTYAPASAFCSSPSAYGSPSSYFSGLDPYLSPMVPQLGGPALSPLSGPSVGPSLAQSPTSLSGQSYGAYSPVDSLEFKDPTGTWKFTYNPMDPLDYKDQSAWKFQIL
# Outline: as §1
# ETV1 = ETV1 (Homo sapiens, UniProt P50549 1-477); conditions: protein: recombinant; tags: N-terminal GST; dsDNA, one strand shown
# Sequence of ETV1 (P50549 whole entry): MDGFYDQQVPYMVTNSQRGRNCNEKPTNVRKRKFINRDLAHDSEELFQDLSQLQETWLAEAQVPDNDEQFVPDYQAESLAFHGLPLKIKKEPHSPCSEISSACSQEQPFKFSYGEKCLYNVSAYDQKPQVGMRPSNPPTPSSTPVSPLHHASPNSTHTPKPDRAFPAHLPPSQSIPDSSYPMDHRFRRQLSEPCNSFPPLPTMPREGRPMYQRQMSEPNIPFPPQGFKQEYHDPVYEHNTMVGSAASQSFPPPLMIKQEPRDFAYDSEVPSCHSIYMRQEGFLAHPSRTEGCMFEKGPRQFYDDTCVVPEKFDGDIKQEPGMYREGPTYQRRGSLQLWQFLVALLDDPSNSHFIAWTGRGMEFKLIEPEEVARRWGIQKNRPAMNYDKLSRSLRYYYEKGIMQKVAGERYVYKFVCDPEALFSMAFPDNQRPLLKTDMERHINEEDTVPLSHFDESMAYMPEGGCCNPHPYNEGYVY
# Outline: as §1
sequence,measurement,setting,value
CTATCT,binding signal,FLI1,"1.26 fold enrichment (6-mer frequency, TF over GST control)"
same,binding signal,ELK1,"1.43 fold enrichment (6-mer frequency, TF over GST control)"
same,binding signal,GABPA,"1.34 fold enrichment (6-mer frequency, TF over GST control)"
same,binding signal,ERG,"1.29 fold enrichment (6-mer frequency, TF over GST control)"
same,binding signal,ELF1,"1.34 fold enrichment (6-mer frequency, TF over GST control)"
same,binding signal,EHF,"1.54 fold enrichment (6-mer frequency, TF over GST control)"
same,binding signal,SPI1,"1.42 fold enrichment (6-mer frequency, TF over GST control)"
same,binding signal,SPIB,"1.28 fold enrichment (6-mer frequency, TF over GST control)"
same,binding signal,ELK3,"1.48 fold enrichment (6-mer frequency, TF over GST control)"
same,binding signal,FEV,"1.34 fold enrichment (6-mer frequency, TF over GST control)"
same,binding signal,ETV5,"1.22 fold enrichment (6-mer frequency, TF over GST control)"
same,binding signal,HSF1,"1.4 fold enrichment (6-mer frequency, TF over GST control)"
same,binding signal,SPIC,"1.34 fold enrichment (6-mer frequency, TF over GST control)"
same,binding signal,ELF4,"1.34 fold enrichment (6-mer frequency, TF over GST control)"
same,binding signal,ELK4,"1.15 fold enrichment (6-mer frequency, TF over GST control)"
same,binding signal,ETV2,"1.39 fold enrichment (6-mer frequency, TF over GST control)"
same,binding signal,ELF3,"1.29 fold enrichment (6-mer frequency, TF over GST control)"
same,binding signal,CRX,"1.4 fold enrichment (6-mer frequency, TF over GST control)"
same,binding signal,ETV1,"1.24 fold enrichment (6-mer frequency, TF over GST control)"
